Assay results reported in PubChem BioAssay (EPA / NIEHS).
Records with an inconclusive call do not appear. Activity calls are given as the source filed them. The calls were made as follows, unless noted: active = hit-call score of the fitted dose curve at least 0.9, where 1 is the maximum; inactive = score below 0.9.

Tests used:
[1] = biological target: Glucocorticoid receptor (Homo sapiens) (UniProt P04150); test: ATG_GR_TRANS: Attagene TRANS-FACTORIAL HepG2 Assay for human Glucocorticoid Receptor (GR) (AID 2282978; active = hit-call score of the fitted dose curve at least 0.9, where 1 is the maximum;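 also: activators score as hits since higher reporter transcript over DMSO is fitted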); conditions: HepG2 Attagene TRANS GR reporter, mRNA transcription
Method in brief: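 Readout is reporter transcript from a chimeric GR-Gal4 acting on GAL4-UAS in transfected human HepG2 liver cells after 24 h exposure, quantified by RT-PCR and capillary electrophoresis. Activation fitted upward against DMSO.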

[2] = biological target: Bile acid receptor (Homo sapiens) (UniProt Q96RI1); test: ATG_FXR_TRANS: Attagene TRANS-FACTORIAL HepG2 Assay for Farnesoid X Receptor (FXR) (AID 2282979; active = hit-call score of the fitted dose curve at least 0.9, where 1 is the maximum;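 also: hits raise reporter mRNA above DMSO so AC50 marks FXR activation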); conditions: HepG2 Attagene TRANS FXR-GAL4 reporter transcription
Method in brief: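 After 24 h chemical treatment of transfected HepG2 cells, GAL4-UAS reporter transcripts driven by an exogenous FXR-GAL4 fusion were measured by RT-PCR and capillary electrophoresis. Increases over DMSO were fitted.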

[3] = ATG_M_06_TRANS: Attagene TRANS-FACTORIAL HepG2 Assay for M06 Transcription Factor (Internal Marker) (AID 2282983; active = hit-call score of the fitted dose curve at least 0.9, where 1 is the maximum); conditions: HepG2 Attagene TRANS M06 internal marker reporter
Method in brief: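 Multi-reporter-transfected HepG2, 24 h treatment; reporter transcripts quantified via RT-PCR, primer-extension labelling and CE. DMSO-normalized gain-of-signal fit.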

[4] = biological target: Nuclear receptor subfamily 4 group A member 2 (Homo sapiens) (UniProt P43354); test: ATG_NURR1_TRANS: Attagene TRANS-FACTORIAL HepG2 Assay for human Nuclear Receptor Related Protein 1 (NURR1) (AID 2282985; active = hit-call score of the fitted dose curve at least 0.9, where 1 is the maximum); conditions: HepG2 Attagene TRANS reporter, mRNA readout
Method in brief: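 Reporter transcript induction, measured by RT-PCR with fluorescent labelling, HpaI digestion and capillary electrophoresis, after 24 hr dosing of human HepG2 cells transiently expressing an exogenous NR-Gal4 fusion with GAL4-UAS-driven reporters; DMSO as baseline.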

[5] = biological target: Transcriptional activator Myb (Homo sapiens) (UniProt P10242); test: ATG_Myb_CIS: Attagene CIS-FACTORIAL HepG2 Assay for human Myeloblastosis (Myb) Proto-Oncogene Transcription Factor (AID 2282986); conditions: HepG2 Attagene CIS-FACTORIAL Myb reporter transcription; actives raise or lower the signal
Method in brief: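 Reporter mRNA is quantified by RT-PCR and capillary electrophoresis 24 h after dosing HepG2 cells transfected with cis-regulated reporter units, which track endogenous transcription factor activity. Gain and loss of signal are fitted versus DMSO baseline.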

[6] = biological target: Nuclear respiratory factor 1 (Homo sapiens) (UniProt Q16656); test: ATG_NRF1_CIS: Attagene CIS-FACTORIAL HepG2 Assay for human Nuclear Respiratory Factor 1 (NRF1) Orphan Gene (AID 2282987); conditions: HepG2 NRF1 cis-element reporter, Attagene multiplex; actives raise or lower the signal
Method in brief: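 Endogenous NRF1-driven reporter transcription in transfected HepG2 cells after 24 h treatment. Readout: RT-PCR products, 6-FAM labelled and resolved by capillary electrophoresis; changes fitted both directions relative to DMSO.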

[7] = ATG_NFI_CIS: Attagene CIS-FACTORIAL HepG2 Assay for human Nuclear Factor I (NFI) (AID 2282989); conditions: HepG2 cis-regulatory reporter, NFI response element transcription; actives raise or lower the signal
Method in brief: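 HepG2, transient MRTU, 24 h exposure; RNA→cDNA→PCR→FAM label→HpaI→CE fluorescence. Bidirectional fit, DMSO = baseline.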

[8] = biological target: Myc proto-oncogene protein (Homo sapiens) (UniProt P01106); test: ATG_Myc_CIS: Attagene CIS-FACTORIAL HepG2 Assay for human Myelocytomatosis (Myc) Proto-Oncogene Transcription Factor (AID 2282990); conditions: HepG2, Attagene cis-reporter transcription factor activity; actives raise or lower the signal
Method in brief: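 HepG2, transient MRTU transfection (cis promoters, endogenous TFs); 24 h dosing; TriZol RNA → oligo(dT) RT → PCR → 6-FAM primer extension → HpaI cut → CE. Bidirectional fit vs DMSO.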

[9] = ATG_NF_kB_CIS: Attagene CIS-FACTORIAL HepG2 Assay for human Nuclear Factor Kappa B (NF-kB) (AID 2282991); conditions: HepG2 Attagene cis-factorial NF-kB reporter mRNA; actives raise or lower the signal
Method in brief: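 Readout is reporter transcript level, gain or loss versus DMSO, measured 24 h post-dose via RT-PCR, fluorescent labelling and capillary electrophoresis. Human HepG2 liver cells carried transiently transfected CIS reporter constructs reflecting endogenous factors.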

[10] = ATG_NRF2_ARE_CIS: Attagene CIS-FACTORIAL HepG2 Assay for human Nuclear Factor Erythroid 2 Related Factor 2 (NFR2) response to Antioxidant Response Elements (ARE) (AID 2282992); conditions: HepG2 Attagene ARE/NRF2 reporter, transcription factor activity; actives raise or lower the signal;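 as to AC50: reporter mRNA level measured by RT-PCR and capillary electrophoresis fluorescence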
Method in brief: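 Readout: reporter mRNA quantified by RT-PCR plus FAM-labelled primer extension, HpaI digestion and capillary electrophoresis, 24 h after dosing transfected HepG2 cells. Gain or loss of signal is fitted bidirectionally against DMSO baseline.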

[11] = ATG_Oct_MLP_CIS: Attagene CIS-FACTORIAL HepG2 Assay for human Octamer-Binding Transcription Factor (Oct) (AID 2282993); conditions: HepG2 Attagene cis-factorial Oct reporter, mRNA; actives raise or lower the signal
Method in brief: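 Multiplexed cis-reporter assay in human liver HepG2 cells, 24 h incubation. Reporter RNA amplified and labelled, then resolved by capillary electrophoresis; DMSO serves as negative control and baseline.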

[12] = biological target: Cellular tumor antigen p53 (Homo sapiens) (UniProt P04637); test: ATG_p53_CIS: Attagene CIS-FACTORIAL HepG2 Assay for human p53 Transcription Factor (AID 2282994); conditions: HepG2 p53 cis-element reporter, Attagene mRNA; actives raise or lower the signal
Method in brief: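 Read-out: reporter mRNA by RT-PCR plus capillary electrophoresis with fluorescence detection. Human HepG2 liver cells carried transfected multi-reporter cis-element constructs, dosed 24 h. Gain or loss of signal fitted bidirectionally against DMSO control.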

[13] = BSK_3C_TissueFactor: BioMAP Diversity Plus: 3C Assay for Tissue Factor Biomarker Activity (AID 2282997); conditions: BioMAP 3C HUVEC, tissue factor biomarker readout; actives raise or lower the signal
Method in brief: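 In this endothelial system, HUVEC are treated for 24 h and Tissue Factor is assessed by ELISA, normalised to DMSO.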

[14] = BSK_3C_uPAR: BioMAP Diversity Plus: 3C Assay for Urokinase-type plasminogen activator receptor (uPAR) Biomarker Activity (AID 2282998); conditions: BioMAP 3C HUVEC, uPAR biomarker ELISA; actives raise or lower the signal
Method in brief: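 Dose primary human umbilical vein endothelial cells, incubate 24 h, measure cell-surface uPAR by ELISA, then fit the signal in both directions against the DMSO negative control.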

[15] = BSK_4H_Eotaxin3: BioMAP Diversity Plus: 4H Assay for Eotaxin 3 Biomarker Activity (AID 2283000); conditions: primary human endothelial cells (HUVEC); actives raise or lower the signal
Method in brief: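 ELISA quantitation of CCL26 (Eotaxin-3) protein from chemically dosed human vascular endothelial cells at 24 h; increases and decreases both scored relative to DMSO-treated baseline.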

[16] = ATG_M_32_TRANS: Attagene TRANS-FACTORIAL HepG2 Assay for M32 Transcription Factor (Internal Marker) (AID 2282984; active = hit-call score of the fitted dose curve at least 0.9, where 1 is the maximum;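 also: transcript level of a background control reporter unit measured by RT-PCR and capillary electrophoresis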); conditions: HepG2 Attagene TRANS M32 internal marker reporter
Method in brief: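 Internal background reporter in transfected HepG2: after 24 h chemical exposure, RNA reverse-transcribed, reporter cDNA amplified, fluorescently labelled and HpaI-cut, then sized by capillary electrophoresis. Gain of signal fitted against DMSO control.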

[17] = biological target: Oxysterols receptor LXR-alpha (Homo sapiens) (UniProt Q13133); test: ATG_LXRa_TRANS: Attagene TRANS-FACTORIAL HepG2 Assay for human Liver X Receptor alpha (LXRa) (AID 2282980; active = hit-call score of the fitted dose curve at least 0.9, where 1 is the maximum); conditions: HepG2 Attagene TRANS reporter, LXRa transactivation
Method in brief: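 In this multiplexed TRANS system, compounds act on HepG2 cells carrying GAL4-UAS reporter units and a receptor-GAL4 fusion for 24 h. Induced reporter RNA is amplified, fluorescently labelled and sized by capillary electrophoresis, with DMSO as baseline.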

[18] = biological target: Oxysterols receptor LXR-beta (Homo sapiens) (UniProt P55055); test: ATG_LXRb_TRANS: Attagene TRANS-FACTORIAL HepG2 Assay for human Liver X Receptor beta (LXRb) (AID 2282981; active = hit-call score of the fitted dose curve at least 0.9, where 1 is the maximum); conditions: HepG2 Attagene TRANS GAL4-LXRb reporter, mRNA
Method in brief: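 After 24 h chemical treatment of transfected HepG2 cells carrying exogenous NR-Gal4 chimeras, reporter mRNA was quantified by fluorescent RT-PCR and capillary electrophoresis; activity taken as increase over DMSO controls.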

[19] = biological target: Hepatocyte nuclear factor 4-alpha (Homo sapiens) (UniProt P41235); test: ATG_HNF4a_TRANS: Attagene TRANS-FACTORIAL HepG2 Assay for human Hepatocyte Nuclear Factor 4 alpha (HNF4a) (AID 2282982; active = hit-call score of the fitted dose curve at least 0.9, where 1 is the maximum); conditions: HepG2 HNF4a transactivation reporter, mRNA readout
Method in brief: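 Activity of an exogenous HNF4a–Gal4 fusion scored as induced GAL4-UAS reporter transcripts after 24 h chemical exposure of transfected human HepG2 cells. Read-out via RT-PCR with 6-FAM labelling and capillary electrophoresis; rise over DMSO baseline.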

[20] = BSK_3C_VCAM1: BioMAP Diversity Plus: 3C Assay for Vascular cell adhesion molecule 1 (VCAM1) Biomarker Activity (AID 2282999); conditions: BioMAP 3C HUVEC, VCAM1 ELISA, cytokine-stimulated; actives raise or lower the signal
Method in brief: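 Activity fitted in both directions relative to DMSO, with ELISA measurement of the surface marker on primary HUVEC (3C) at 24 h post-treatment; parallel SRB staining (0.1% SRB, TCA-fixed, 560 nm) flagged overt cytotoxicity.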

Measured: AC50

Cellular tumor antigen p53 (Homo sapiens), sequence (P04637 whole entry, looked up): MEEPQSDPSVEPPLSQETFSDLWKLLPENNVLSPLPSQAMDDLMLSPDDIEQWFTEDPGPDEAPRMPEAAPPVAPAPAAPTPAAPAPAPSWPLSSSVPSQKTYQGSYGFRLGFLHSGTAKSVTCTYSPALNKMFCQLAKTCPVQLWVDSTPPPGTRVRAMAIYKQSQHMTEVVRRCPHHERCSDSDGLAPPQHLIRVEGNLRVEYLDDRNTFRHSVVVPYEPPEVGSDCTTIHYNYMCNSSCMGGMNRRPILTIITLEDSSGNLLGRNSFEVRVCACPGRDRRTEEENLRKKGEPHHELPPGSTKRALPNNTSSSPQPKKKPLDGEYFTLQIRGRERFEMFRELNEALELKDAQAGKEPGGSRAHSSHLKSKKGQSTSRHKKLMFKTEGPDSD
Myc proto-oncogene protein (Homo sapiens), sequence (P01106 whole entry, looked up): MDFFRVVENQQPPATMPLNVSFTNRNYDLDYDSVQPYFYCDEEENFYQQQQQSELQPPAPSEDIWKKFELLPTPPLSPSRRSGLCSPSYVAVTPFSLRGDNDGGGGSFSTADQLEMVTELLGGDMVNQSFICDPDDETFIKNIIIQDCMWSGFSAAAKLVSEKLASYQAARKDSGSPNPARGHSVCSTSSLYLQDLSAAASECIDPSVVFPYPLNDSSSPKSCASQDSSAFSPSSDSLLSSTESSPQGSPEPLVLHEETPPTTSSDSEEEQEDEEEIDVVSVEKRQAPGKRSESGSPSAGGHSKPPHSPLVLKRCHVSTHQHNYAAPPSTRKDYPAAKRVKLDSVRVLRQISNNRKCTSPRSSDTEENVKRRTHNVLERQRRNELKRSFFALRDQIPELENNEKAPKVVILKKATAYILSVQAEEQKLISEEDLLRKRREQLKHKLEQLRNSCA
Nuclear respiratory factor 1 (Homo sapiens), sequence (Q16656 whole entry, looked up): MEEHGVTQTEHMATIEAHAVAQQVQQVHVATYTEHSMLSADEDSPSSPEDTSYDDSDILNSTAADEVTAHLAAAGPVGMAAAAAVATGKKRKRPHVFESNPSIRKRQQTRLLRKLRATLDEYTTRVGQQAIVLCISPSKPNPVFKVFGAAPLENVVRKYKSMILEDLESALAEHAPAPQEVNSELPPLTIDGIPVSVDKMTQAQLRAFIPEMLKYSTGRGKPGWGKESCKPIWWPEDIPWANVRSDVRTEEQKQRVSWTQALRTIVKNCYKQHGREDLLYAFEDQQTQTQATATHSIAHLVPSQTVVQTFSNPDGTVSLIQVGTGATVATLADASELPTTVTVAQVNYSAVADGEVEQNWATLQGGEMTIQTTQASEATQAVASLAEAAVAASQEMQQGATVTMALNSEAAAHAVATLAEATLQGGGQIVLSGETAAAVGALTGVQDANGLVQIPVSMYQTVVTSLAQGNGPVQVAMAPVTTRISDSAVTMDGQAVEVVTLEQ
Glucocorticoid receptor (Homo sapiens), sequence (P04150 whole entry, looked up, the tested form may be a part): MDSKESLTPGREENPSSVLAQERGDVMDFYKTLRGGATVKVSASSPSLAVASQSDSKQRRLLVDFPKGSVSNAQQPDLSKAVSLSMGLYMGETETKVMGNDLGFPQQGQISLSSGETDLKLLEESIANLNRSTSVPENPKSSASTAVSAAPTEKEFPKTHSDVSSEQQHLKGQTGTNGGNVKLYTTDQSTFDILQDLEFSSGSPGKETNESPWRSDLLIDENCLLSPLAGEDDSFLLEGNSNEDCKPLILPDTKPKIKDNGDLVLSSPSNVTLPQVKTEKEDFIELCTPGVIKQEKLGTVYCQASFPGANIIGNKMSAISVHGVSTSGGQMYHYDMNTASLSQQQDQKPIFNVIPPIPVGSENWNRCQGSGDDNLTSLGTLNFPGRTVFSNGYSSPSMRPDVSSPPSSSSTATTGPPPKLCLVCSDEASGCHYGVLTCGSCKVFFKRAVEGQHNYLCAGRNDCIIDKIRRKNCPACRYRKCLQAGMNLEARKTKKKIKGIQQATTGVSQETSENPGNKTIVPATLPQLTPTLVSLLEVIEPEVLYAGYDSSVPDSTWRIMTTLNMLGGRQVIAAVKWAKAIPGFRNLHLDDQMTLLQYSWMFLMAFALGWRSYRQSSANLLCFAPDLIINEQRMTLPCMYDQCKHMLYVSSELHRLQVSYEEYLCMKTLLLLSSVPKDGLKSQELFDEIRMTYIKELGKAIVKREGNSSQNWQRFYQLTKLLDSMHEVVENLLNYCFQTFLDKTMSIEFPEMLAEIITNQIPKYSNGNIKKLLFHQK
Oxysterols receptor LXR-alpha (Homo sapiens), sequence (Q13133 whole entry, looked up, the tested form may be a part): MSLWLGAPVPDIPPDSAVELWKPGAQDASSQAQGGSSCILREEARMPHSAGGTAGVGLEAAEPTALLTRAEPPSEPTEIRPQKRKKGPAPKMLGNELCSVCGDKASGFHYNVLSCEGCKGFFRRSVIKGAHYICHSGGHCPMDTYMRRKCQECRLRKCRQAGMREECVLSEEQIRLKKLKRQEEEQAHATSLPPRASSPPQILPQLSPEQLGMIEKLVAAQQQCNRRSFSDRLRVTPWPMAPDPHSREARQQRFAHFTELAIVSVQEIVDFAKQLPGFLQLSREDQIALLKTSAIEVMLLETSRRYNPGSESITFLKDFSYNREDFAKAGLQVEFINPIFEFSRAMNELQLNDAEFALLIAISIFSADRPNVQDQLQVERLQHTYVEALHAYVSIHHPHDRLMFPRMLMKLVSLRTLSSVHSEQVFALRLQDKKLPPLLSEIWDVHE
Bile acid receptor (Homo sapiens), sequence (Q96RI1 whole entry, looked up, the tested form may be a part): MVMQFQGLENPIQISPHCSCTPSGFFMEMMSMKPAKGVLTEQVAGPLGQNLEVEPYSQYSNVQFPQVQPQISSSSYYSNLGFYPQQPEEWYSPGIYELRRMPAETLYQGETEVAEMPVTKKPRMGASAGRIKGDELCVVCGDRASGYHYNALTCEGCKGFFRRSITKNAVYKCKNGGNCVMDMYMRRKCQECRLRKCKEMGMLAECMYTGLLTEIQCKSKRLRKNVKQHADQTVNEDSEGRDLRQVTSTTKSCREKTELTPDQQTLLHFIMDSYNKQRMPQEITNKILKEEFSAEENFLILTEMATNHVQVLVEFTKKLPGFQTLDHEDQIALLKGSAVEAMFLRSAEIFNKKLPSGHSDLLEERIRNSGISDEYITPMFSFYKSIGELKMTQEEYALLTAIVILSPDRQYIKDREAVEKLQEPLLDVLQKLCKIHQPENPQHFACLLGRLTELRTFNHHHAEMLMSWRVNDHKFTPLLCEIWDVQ
Nuclear receptor subfamily 4 group A member 2 (Homo sapiens), sequence (P43354 whole entry, looked up, the tested form may be a part): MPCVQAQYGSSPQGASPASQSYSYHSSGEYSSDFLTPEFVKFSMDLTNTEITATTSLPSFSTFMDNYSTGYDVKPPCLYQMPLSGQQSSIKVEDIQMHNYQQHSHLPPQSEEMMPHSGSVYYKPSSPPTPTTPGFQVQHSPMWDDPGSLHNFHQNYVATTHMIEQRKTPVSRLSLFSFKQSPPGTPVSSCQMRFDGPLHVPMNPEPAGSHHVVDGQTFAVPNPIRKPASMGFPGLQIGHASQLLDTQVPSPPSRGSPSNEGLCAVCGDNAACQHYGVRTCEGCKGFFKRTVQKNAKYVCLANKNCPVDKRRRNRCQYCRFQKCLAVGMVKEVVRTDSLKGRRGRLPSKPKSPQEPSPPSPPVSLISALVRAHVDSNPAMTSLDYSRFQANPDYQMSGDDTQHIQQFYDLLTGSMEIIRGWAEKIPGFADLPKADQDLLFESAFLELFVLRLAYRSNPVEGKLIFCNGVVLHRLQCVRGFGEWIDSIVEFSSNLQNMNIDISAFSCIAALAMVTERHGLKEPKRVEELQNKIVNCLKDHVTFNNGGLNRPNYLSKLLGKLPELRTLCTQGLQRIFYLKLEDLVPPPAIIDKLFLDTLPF
Oxysterols receptor LXR-beta (Homo sapiens), sequence (P55055 whole entry, looked up, the tested form may be a part): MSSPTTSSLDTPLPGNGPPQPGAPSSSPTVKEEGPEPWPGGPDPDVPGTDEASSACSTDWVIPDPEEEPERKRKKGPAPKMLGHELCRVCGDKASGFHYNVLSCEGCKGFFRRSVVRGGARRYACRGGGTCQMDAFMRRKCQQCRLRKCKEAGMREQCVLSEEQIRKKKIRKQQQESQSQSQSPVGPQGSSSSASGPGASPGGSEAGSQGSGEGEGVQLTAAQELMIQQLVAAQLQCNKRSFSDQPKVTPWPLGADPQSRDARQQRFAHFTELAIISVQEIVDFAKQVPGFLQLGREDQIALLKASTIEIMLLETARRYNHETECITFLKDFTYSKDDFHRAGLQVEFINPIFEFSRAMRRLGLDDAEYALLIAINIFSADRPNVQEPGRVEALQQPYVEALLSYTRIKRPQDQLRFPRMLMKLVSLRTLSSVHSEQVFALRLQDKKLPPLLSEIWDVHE
Hepatocyte nuclear factor 4-alpha (Homo sapiens), sequence (P41235 whole entry, looked up, the tested form may be a part): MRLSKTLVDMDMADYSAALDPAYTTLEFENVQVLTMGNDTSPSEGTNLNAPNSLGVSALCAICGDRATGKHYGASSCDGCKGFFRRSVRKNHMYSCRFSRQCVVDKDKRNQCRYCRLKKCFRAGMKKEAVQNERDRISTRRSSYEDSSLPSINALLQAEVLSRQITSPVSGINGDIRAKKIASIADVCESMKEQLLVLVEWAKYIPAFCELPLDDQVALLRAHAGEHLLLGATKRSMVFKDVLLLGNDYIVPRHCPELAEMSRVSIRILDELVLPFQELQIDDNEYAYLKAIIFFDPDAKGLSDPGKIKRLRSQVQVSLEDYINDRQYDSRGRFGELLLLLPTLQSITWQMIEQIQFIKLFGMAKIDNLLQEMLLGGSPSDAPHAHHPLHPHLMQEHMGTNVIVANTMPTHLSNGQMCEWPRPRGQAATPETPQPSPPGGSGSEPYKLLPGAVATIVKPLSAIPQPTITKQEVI

CC(=O)OCCC(C)CC(C)(C)C (stereo not given)
not listed: [16] | [17] | [18] | [19] | [20]
inactive: all other assays above

Nc1cc([N+](=O)[O-])ccc1Cl
active: [10] 62.5 µM
not listed: [4] | [13] | [17] | [18] | [19] | [20]
inactive: all other assays above

CC(C)(C#N)c1cc(Cn2cncn2)cc(C(C)(C)C#N)c1
not listed: [4] | [10] | [13] | [14] | [15] | [20]
inactive: all other assays above

CC(=O)OCC=Cc1ccccc1
inactive: [1] | [2] | [16] | [4] | [5] | [6] | [7] | [8] | [11] | [12]
active: [10] 34.9 µM

COC(=O)c1ccc(C)cc1
not listed: [9] | [13]
inactive: all other assays above

CC(CCO)CCc1ccccc1 (stereo not given)
not listed: [13] | [14] | [15] | [18] | [19] | [20]
inactive: all other assays above

CC1CCC(C(C)(C)O)CC1 (stereo not given)
not listed: [3] | [13] | [14] | [15] | [20]
inactive: all other assays above

CC(C)=CCCC(C)CC=O (stereo not given)
not listed: [9] | [10] | [13] | [14] | [15] | [18] | [20]
inactive: all other assays above

CCCCCCCCCCCCSC
not listed: [4] | [5] | [9] | [13] | [14] | [15] | [20]
inactive: all other assays above

OCCN1CCNCC1
not listed: [9] | [13] | [14] | [15] | [16] | [17] | [20]
inactive: all other assays above

CC(C#N)(CCC(=O)O)N=NC(C)(C#N)CCC(=O)O (stereo not given)
not listed: [4] | [9] | [13] | [14] | [15] | [18] | [19] | [20]
inactive: all other assays above

CC(=O)O[C@]1(C(C)=O)CC[C@H]2[C@@H]3C[C@H](C)C4=CC(=O)CC[C@]4(C)[C@H]3CC[C@@]21C
active: [1] 0.354 µM | [4] 16.8 µM | [9] 20 µM | [10] 65.1 µM | [12] 34.9 µM
not listed: [13] | [16] | [19] | [20]
inactive: all other assays above

Cc1ccc2sc3cccc(C)c3c2c1
inactive: [1] | [2] | [19] | [3] | [5] | [6] | [7] | [8] | [9] | [11] | [12]

CNC(=O)Oc1ccc2c(c1)[C@]1(C)CCN(C)[C@@H]1N2C
active: [10] 100 µM
not listed: [3] | [13] | [14] | [15] | [17] | [18] | [19] | [20]
inactive: all other assays above

CC(C)(N)CO
not listed: [4] | [13] | [14] | [15] | [16] | [18] | [19] | [20]
inactive: all other assays above

BrC1CCC(Br)C(Br)CCC(Br)C(Br)CCC1Br (stereo not given)
active: [6] 110 µM | [7] 46 µM | [11] 58.6 µM | [14] 3.22 µM | [15] 3.25 µM
not listed: [10] | [13] | [16] | [18] | [19] | [20]
inactive: all other assays above

CCC(=O)/C=C/C1C(C)=CCCC1(C)C (stereo not given)
not listed: [9] | [10] | [13] | [14] | [15] | [20]
inactive: all other assays above

CN(C)CCOCCN(C)C
inactive: [1] | [2] | [18] | [16] | [6] | [7] | [9] | [10] | [11] | [12]

CC(CC(C)(C)C)CC(C)(C)CC(C)(C)C (stereo not given)
not listed: [13] | [14] | [15] | [17] | [18] | [20]
inactive: all other assays above
